In experiment [1] the target is Paired box protein Pax-6 (Homo sapiens) (UniProt P26367). Briefly: ATG_Pax6_CIS: Attagene CIS-FACTORIAL HepG2 Assay for human Paired Box 6 (PAX6) (AID 2282956). Particulars: HepG2 CIS-FACTORIAL PAX6 reporter transcription, RNA readout; actives raise or lower the signal. In short, it runs like this: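 Values derive from bidirectional curve fitting of reporter mRNA signal relative to DMSO. HepG2 cells bearing transfected cis-regulated MRTUs were exposed for 24 h; transcripts were read by RT-PCR and capillary electrophoresis.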

The nature of experiment [2]: ATG_PXRE_CIS: Attagene CIS-FACTORIAL HepG2 Assay for human Pregnane X Receptor Element (PXRE) (AID 2282957). Particulars: HepG2 Attagene CIS-FACTORIAL PXRE reporter, mRNA; actives raise or lower the signal. An outline of the steps:
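Bidirectional activity, baselined to DMSO, derived from reporter mRNA fluorescence (RT-PCR plus capillary electrophoresis) in HepG2 cells bearing cis-promoter reporter units, 24 h exposure.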

Experiment [3] can be described thus: ATG_PPRE_CIS: Attagene CIS-FACTORIAL HepG2 Assay for human Peroxisome Proliferator-activated Response Element (PPRE) (AID 2282958). To be noted: HepG2 PPRE cis-element reporter, Attagene transcription factor profiling; actives raise or lower the signal. An outline of the steps:
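HepG2 cells transiently transfected with multiplexed cis-element reporter units measure endogenous transcription factor activity. After 24 h compound exposure, reporter mRNA is quantified by RT-PCR, 6-FAM labeling, HpaI digestion and capillary electrophoresis; bidirectional fits are made against DMSO baseline.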

Experiment [4] is described as follows: ATG_RORE_CIS: Attagene CIS-FACTORIAL HepG2 Assay for human RAR-related Orphan Receptor Element (RORE) (AID 2282959). Particulars: HepG2 Attagene cis-factorial RORE reporter, mRNA; actives raise or lower the signal. In short, it runs like this: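 HepG2 cells transiently transfected with multiple cis-element reporter transcription units, exposed to chemical for 24 h. Reporter mRNA quantified by RT-PCR, 6-FAM primer-extension labeling, HpaI digestion and capillary electrophoresis; bidirectional fit versus DMSO baseline.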

Experiment [5] is described as follows: ATG_Sox_CIS: Attagene CIS-FACTORIAL HepG2 Assay for human SRY-box transcription factor (SOX) (AID 2282960). To be noted: HepG2 Attagene cis-factorial SOX reporter, mRNA; actives raise or lower the signal. In short, it runs like this: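 HepG2 cells transiently transfected with cis-element-driven multiple reporter transcription units, dosed 24 h; reporter mRNA measured by RT-PCR, FAM labelling, HpaI digestion and capillary electrophoresis. Bidirectional fit versus DMSO baseline.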

For experiment [6], the target named is Transcription factor Sp1 (Homo sapiens) (UniProt P08047). The experiment in a line: ATG_Sp1_CIS: Attagene CIS-FACTORIAL HepG2 Assay for human Specificity Protein 1 (Sp1) (AID 2282961). To be noted: HepG2 Sp1 cis-reporter transcription, actives raise or lower the signal. In short, it runs like this:
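HepG2 cells transiently transfected with multiple reporter transcription units driven by cis-regulatory elements; Sp1-responsive reporter mRNA measured 24 h after dosing by RT-PCR and capillary electrophoresis fluorescence, fitted bidirectionally against DMSO baseline.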

Experiment [7] is described as follows: ATG_SREBP_CIS: Attagene CIS-FACTORIAL HepG2 Assay for human Sterol Regulatory Element Binding (SREBP) (AID 2282962). Particulars: HepG2 Attagene cis-factorial SREBP reporter, mRNA; actives raise or lower the signal. An outline of the steps:
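Values derive from bidirectional curve fitting with DMSO as baseline. The underlying measurement is reporter mRNA from cis-element-regulated units in transiently transfected HepG2, quantified by RT-PCR and capillary electrophoresis after 24 h exposure.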

Experiment [8] deals with Signal transducer and activator of transcription 3 (Homo sapiens) (UniProt P40763). Briefly: ATG_STAT3_CIS: Attagene CIS-FACTORIAL HepG2 Assay for human Signal Transducer and Activator of Transcription 3 (STAT3) (AID 2282963). Particulars: HepG2, Attagene cis-factorial STAT3 reporter transcription; actives raise or lower the signal. An outline of the steps: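 Readout is reporter transcript quantified by RT-PCR and capillary electrophoresis, with 6-FAM primer extension and HpaI digestion. Total RNA is taken 24 h after dosing transiently transfected HepG2 carrying cis-regulated reporter units. Bidirectional fit against DMSO.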

Experiment [9] can be described thus: ATG_TA_CIS: Attagene CIS-FACTORIAL HepG2 Assay for human TA Basal Promoter (AID 2282964). Particulars: HepG2 Attagene CIS-factorial TA basal promoter reporter; actives raise or lower the signal. An outline of the steps: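 HepG2 cells transiently transfected with multiple reporter units under cis promoter elements, reporting endogenous transcription factor activity; this endpoint tracks the TA basal promoter as background control. Reporter mRNA after 24 h dosing measured by RT-PCR/capillary electrophoresis; bidirectional fits versus DMSO.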

Experiment [10] in a line: ATG_TCF_b_cat_CIS: Attagene CIS-FACTORIAL HepG2 Assay for human T-Cell-Factor with beta-catenin (TCF/b-cat) (AID 2282965). To be noted: HepG2 TCF/beta-catenin cis-reporter transcription, actives raise or lower the signal. An outline of the steps: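 Endogenous transcription factor activity is captured through cis-promoter reporter constructs transiently introduced into human HepG2 liver cells. Induced reporter mRNA is measured after 24 h and fitted bidirectionally relative to DMSO.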

Experiment [11] is described as follows: ATG_TAL_CIS: Attagene CIS-FACTORIAL HepG2 Assay for human TAL Basal Promoter (AID 2282966).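 Note: background control endpoint measuring basal TAL promoter reporter mRNA not a specific factor.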 Particulars: HepG2 Attagene cis-factorial TAL promoter reporter; actives raise or lower the signal. In short, it runs like this: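 Human hepatoma HepG2 cells, transfected with promoter-regulated reporter units, were treated 24 h. Reporter transcript levels, measured through RT-PCR and capillary electrophoresis, were fitted for gain or loss relative to DMSO.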

A short description of experiment [12]: ATG_TGFb_CIS: Attagene CIS-FACTORIAL HepG2 Assay for human Transforming Growth Factor (TGF) (AID 2282967). Particulars: HepG2 Attagene CIS TGFb reporter, mRNA transcription; actives raise or lower the signal. In short, it runs like this: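 HepG2 cells transiently transfected with cis-promoter-driven multiple reporter units measure endogenous TF activity; reporter mRNA quantified at 24 h by RT-PCR, FAM labeling, HpaI digestion and capillary electrophoresis. Bidirectional fit vs DMSO.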

The nature of experiment [13]: ATG_VDRE_CIS: Attagene CIS-FACTORIAL HepG2 Assay for human Vitamin D Receptor Element (VDRE) (AID 2282968). Particulars: HepG2 VDRE cis-reporter transcription, actives raise or lower the signal. An outline of the steps:
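Readout is VDRE-driven reporter mRNA reflecting endogenous factor activity in human HepG2 cells, sampled 24 h post-dose. Quantification used labelled RT-PCR products separated by capillary electrophoresis; bidirectional analysis relative to DMSO.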

Experiment [14] addresses Estrogen receptor (Homo sapiens) (UniProt P03372). The experiment in a line: ATG_ERa_TRANS: Attagene TRANS-FACTORIAL HepG2 Assay for human Estrogen Receptor alpha (ERa) (AID 2282970; active = hit-call score of the fitted dose curve at least 0.9, where 1 is the maximum). Particulars: HepG2 Attagene TRANS ERa GAL4 reporter, mRNA. An outline of the steps:
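Signal derives from fluorescence of labelled reporter PCR fragments separated by capillary electrophoresis. HepG2 cells transiently carrying multiple GAL4-UAS reporter units were treated 24 hours, and induction above DMSO baseline was fitted as activity.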

Experiment [15] has as its target Steroid hormone receptor ERR1 (Homo sapiens) (UniProt P11474). Briefly: ATG_ERRa_TRANS: Attagene TRANS-FACTORIAL HepG2 Assay for human Estrogen-Related Receptor alpha (ERRa) (AID 2282971; active = hit-call score of the fitted dose curve at least 0.9, where 1 is the maximum). Particulars: HepG2 Attagene TRANS reporter, ERRa transactivation. An outline of the steps:
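Signal gain relative to DMSO for an ERRa-Gal4 chimeric receptor, read as reporter mRNA by RT-PCR/capillary electrophoresis. Human HepG2 liver cells, transient multiplex reporter transfection, 24 h chemical exposure.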

Experiment [16] has as its target X-box-binding protein 1 (Homo sapiens) (UniProt P17861). The experiment in a line: ATG_Xbp1_CIS: Attagene CIS-FACTORIAL HepG2 Assay for human X-box Binding Protein 1 (XBP1) (AID 2282972). Particulars: HepG2 XBP1 cis-element reporter, Attagene multiplex; actives raise or lower the signal. In short, it runs like this:
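Human hepatoma HepG2, cis-element reporter system, 24 h treatment; mRNA quantified by RT-PCR/CE fluorescence; fit relative to DMSO.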

A short description of experiment [17]: ATG_M_19_TRANS: Attagene TRANS-FACTORIAL HepG2 Assay for M19 Transcription Factor (Internal Marker) (AID 2282974; active = hit-call score of the fitted dose curve at least 0.9, where 1 is the maximum). To be noted: HepG2 Attagene TRANS-FACTORIAL M19 internal marker reporter. An outline of the steps: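 HepG2 cells transiently transfected with multiple GAL4-UAS reporter transcription units were exposed to chemicals for 24 h. Reporter mRNA was read by RT-PCR, 6-FAM primer extension, HpaI digestion and capillary electrophoresis; gain of signal fitted relative to DMSO.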

Experiment [18] in a line: ATG_PBREM_CIS: Attagene CIS-FACTORIAL HepG2 Assay for human Phenobarbital-responsive Enhancer Module (PBREM) (AID 2282955). Particulars: HepG2 PBREM cis-reporter, Attagene multiplexed transcription; actives raise or lower the signal. An outline of the steps: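 HepG2 cells transiently transfected with multiple cis-regulated reporter transcription units; endogenous factor activity at the PBREM element measured as reporter mRNA 24 h after dosing, via RT-PCR and capillary electrophoresis of fluorescent fragments; bidirectional fitting versus DMSO.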

Experiment [19] is described as follows: ATG_GAL4_TRANS: Attagene TRANS-FACTORIAL HepG2 Assay for GAL4 (Internal Marker) (AID 2282976; active = hit-call score of the fitted dose curve at least 0.9, where 1 is the maximum). To be noted: HepG2 Attagene TRANS GAL4 internal marker reporter. An outline of the steps: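 Liver HepG2 line bearing multiplexed GAL4-UAS reporter constructs; 24 h chemical treatment. Transcripts were quantified as fluorescent fragments on capillary electrophoresis after RT-PCR and HpaI cut, with activity fitted upward from DMSO.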

We go through five molecules from PubChem BioAssay (EPA / NIEHS).

Inconclusive results are not listed. Calls of active or inactive are those of the source. Rule for the calls, unless noted: active = hit-call score of the fitted dose curve at least 0.9, where 1 is the maximum; inactive = score below 0.9.

Chain of X-box-binding protein 1 (Homo sapiens) (P17861 whole entry, looked up): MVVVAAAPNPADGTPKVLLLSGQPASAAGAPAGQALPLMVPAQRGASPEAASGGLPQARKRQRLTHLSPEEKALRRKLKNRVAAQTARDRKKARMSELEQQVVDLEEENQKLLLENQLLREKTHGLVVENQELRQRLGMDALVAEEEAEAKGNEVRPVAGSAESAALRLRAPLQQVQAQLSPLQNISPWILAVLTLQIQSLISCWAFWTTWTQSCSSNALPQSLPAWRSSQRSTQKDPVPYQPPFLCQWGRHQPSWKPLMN
Chain of Transcription factor Sp1 (Homo sapiens) (P08047 whole entry, looked up): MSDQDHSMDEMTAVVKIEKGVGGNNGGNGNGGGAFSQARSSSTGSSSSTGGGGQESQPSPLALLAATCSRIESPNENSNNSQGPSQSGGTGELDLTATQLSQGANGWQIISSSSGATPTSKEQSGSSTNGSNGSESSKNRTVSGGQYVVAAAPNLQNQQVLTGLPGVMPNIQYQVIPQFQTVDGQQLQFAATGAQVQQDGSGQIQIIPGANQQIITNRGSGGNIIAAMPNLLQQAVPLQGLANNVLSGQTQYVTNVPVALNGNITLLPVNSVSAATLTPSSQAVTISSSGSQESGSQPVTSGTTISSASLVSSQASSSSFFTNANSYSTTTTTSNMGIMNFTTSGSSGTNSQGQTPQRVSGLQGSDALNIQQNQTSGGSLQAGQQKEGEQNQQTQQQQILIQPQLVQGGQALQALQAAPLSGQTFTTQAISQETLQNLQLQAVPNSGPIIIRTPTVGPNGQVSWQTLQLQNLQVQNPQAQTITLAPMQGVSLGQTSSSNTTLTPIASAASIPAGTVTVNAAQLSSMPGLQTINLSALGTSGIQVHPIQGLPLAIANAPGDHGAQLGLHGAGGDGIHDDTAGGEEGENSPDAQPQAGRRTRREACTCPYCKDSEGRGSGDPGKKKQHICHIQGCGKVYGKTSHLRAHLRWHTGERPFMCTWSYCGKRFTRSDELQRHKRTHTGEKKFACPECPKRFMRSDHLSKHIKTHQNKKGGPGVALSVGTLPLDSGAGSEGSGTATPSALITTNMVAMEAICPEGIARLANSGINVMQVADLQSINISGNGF
Chain of Paired box protein Pax-6 (Homo sapiens) (P26367 whole entry, looked up): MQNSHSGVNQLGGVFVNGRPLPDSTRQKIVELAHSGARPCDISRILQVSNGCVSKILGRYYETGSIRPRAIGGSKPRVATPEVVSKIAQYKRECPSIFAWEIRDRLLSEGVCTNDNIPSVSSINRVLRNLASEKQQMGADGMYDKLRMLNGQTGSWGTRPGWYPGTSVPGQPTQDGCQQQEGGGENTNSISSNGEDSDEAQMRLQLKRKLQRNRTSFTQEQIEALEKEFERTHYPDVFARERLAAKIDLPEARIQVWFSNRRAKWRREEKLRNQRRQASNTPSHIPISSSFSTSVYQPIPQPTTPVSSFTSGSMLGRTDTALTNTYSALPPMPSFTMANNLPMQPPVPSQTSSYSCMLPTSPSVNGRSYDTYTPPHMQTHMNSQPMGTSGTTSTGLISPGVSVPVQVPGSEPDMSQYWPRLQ
Chain of Signal transducer and activator of transcription 3 (Homo sapiens) (P40763 whole entry, looked up): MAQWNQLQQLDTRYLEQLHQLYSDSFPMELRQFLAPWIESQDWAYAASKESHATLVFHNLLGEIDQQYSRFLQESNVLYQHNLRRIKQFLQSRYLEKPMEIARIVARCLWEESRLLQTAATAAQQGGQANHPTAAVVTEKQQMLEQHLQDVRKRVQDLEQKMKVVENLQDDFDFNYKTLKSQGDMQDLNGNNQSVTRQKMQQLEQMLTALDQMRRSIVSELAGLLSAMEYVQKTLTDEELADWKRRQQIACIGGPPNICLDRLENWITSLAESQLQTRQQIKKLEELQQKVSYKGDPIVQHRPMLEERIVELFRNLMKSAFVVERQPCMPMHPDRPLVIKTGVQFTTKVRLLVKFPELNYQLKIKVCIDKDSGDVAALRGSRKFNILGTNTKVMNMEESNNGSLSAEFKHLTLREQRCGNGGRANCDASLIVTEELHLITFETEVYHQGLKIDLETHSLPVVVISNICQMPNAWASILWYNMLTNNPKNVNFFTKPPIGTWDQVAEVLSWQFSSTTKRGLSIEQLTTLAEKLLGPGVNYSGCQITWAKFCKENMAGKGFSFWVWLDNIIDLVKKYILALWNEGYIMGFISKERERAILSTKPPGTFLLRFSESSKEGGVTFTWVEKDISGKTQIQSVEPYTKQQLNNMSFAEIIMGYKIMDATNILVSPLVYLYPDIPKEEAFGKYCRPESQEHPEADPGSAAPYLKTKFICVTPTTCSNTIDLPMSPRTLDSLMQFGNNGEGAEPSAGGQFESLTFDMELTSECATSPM
Chain of Estrogen receptor (Homo sapiens) (P03372 whole entry, looked up, the tested form may be a part): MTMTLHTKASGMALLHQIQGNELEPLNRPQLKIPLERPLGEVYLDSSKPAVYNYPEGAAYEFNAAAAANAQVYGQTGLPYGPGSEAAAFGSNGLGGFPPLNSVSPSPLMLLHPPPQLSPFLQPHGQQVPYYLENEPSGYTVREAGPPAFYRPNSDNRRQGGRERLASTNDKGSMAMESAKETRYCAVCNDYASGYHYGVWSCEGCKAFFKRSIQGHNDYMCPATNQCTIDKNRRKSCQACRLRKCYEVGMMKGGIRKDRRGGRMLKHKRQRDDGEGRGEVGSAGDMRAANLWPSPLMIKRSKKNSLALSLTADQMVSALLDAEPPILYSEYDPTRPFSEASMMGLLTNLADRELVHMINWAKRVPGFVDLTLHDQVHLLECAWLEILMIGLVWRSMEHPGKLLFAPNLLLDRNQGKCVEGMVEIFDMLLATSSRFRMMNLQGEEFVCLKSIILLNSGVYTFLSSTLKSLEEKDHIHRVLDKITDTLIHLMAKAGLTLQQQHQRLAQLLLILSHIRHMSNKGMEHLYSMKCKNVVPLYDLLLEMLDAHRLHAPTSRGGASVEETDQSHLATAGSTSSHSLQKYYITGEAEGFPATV
Chain of Steroid hormone receptor ERR1 (Homo sapiens) (P11474 whole entry, looked up, the tested form may be a part): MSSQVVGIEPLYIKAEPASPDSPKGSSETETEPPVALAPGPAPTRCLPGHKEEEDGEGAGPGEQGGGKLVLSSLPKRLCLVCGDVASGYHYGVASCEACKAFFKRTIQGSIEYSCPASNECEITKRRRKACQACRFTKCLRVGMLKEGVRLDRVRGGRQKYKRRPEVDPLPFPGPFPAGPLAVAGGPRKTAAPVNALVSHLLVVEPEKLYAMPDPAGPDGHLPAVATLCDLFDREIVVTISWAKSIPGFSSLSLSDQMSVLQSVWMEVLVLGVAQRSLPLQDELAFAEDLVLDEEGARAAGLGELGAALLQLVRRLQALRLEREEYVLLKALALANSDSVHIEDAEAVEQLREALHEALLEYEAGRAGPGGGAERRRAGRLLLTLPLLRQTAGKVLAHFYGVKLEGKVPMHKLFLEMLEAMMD

For the molecule `O=C1CCC(=O)N1`, the call in experiment [1], in [2], in experiment [3], in [4], in experiment [5] and in experiment [6] was inactive. Besides, the result in experiment [7], in [8], in experiment [9], in experiment [10], in experiment [11] and in [12] was inactive. For the same molecule, the molecule was called inactive in experiment [13], in [14], in [15], in [16] and in experiment [17].

On to `CC(=N[Si](C)(C)C)O[Si](C)(C)C`, for which the outcome in experiment [18], in [1], in experiment [3], in [4], in experiment [5] and in experiment [7] was inactive. The result in experiment [8], in experiment [9], in experiment [11], in experiment [12], in experiment [13] and in experiment [14] was inactive. Besides, the result in [16], in experiment [17] and in experiment [19] was inactive.

As to `COc1ccccc1NC(=O)CC(C)=O`, the result in [18], in experiment [1], in experiment [3], in experiment [4], in experiment [5] and in experiment [6] was inactive. The molecule was called inactive in [7], in experiment [8], in experiment [9], in experiment [10], in experiment [11] and in [12]. Besides, the outcome in experiment [16], in [17] and in experiment [19] was inactive. In [13], the AC50 (as a rule, the concentration giving half of the maximal activity seen) is 68.2 µM (active).

As to `C=C(C)C(N)=O`, the result in experiment [18], in experiment [1], in experiment [4], in experiment [5], in experiment [6] and in experiment [9] was inactive. Moreover, the call in [10], in experiment [11], in experiment [12], in experiment [13], in [16] and in [19] was inactive.

On to `N#CCCCC(C#N)CCC#N` (stereo not given), for which the molecule was called inactive in [1], in [2], in [3], in [4], in experiment [5] and in experiment [6]. The call in [7], in experiment [8], in [9], in experiment [10], in experiment [11] and in experiment [12] was inactive. The molecule was classed as inactive in experiment [15], in experiment [16] and in experiment [19].
